HSP90 refold inh: HSP90 inhibitors, primary screen, cell lysate, luminescence. Heat shock protein HSP 90 (rabbit reticulocyte lysate; luciferase refolding). Rabbit reticulocyte lysate, luciferase refolding luminescence, 3 h. inhibition, % at 5.6 µM. 0.91% of 290,000 active. AID 1789, 2009;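 active = inhibition above the screen-wide mean plus 3 SD, computed separately per campaign, cut at about 16% in these data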;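 also: 0% = DMSO wells and 100% = 60 µM geldanamycin wells; inhibitors lower the luminescence because luciferase stays unfolded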
ARNT TACC3 PPI: disruptors of ARNT/TACC3 protein interaction, primary screen, biochemical, AlphaScreen, single concentration; inhibition, % at 9.99 µM; Transforming acidic coiled-coil-containing protein 3 (Homo sapiens), Q9Y6A5; AlphaScreen His-ARNT PAS-B/GST-TACC3 binding, luminescence; TACC3 fragment carries E629A point mutation; 0.66% of 390,000 active;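 active = mean inhibition of replicates at least 50% and at least half of replicates each reaching 50%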;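 also: 0% = complete ARNT plus TACC3 wells and 100% = ARNT alone without TACC3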
HSF1 inh: HSF1 inhibitors in luciferase reporter cells, primary screen, cell-based, NIH3T3, luminescence; NIH3T3-HGL HSE-luciferase, MG132-induced, luminescence 8 h; stronger effect = lower value; activity change, negative = inhibition, % at 7.5 µM (by protocol); 0.77% of 300,000 active;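 active = more than half of replicate wells show activity change below -50%, luminescence cut by over half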;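 also: luciferase reports HSF-1 transcriptional activity via heat shock element; 0% = median of DMSO wells and -100% = zero luminescence signal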
HIF act: HIF pathway transcriptional activators, primary screen, cell-based, U2OS HRE-luciferase, luminescence; U2OS HRE-luciferase reporter; normalized: DMSO 0%, desferrioxamine 100%; activation, % at 7.5 µM (by protocol); 0.32% of 300,000 active; AID 1910, 2009;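 active = mean activation of at least 10% of the iron chelator positive control signal, with at least half of replicates also reaching 10%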
HSF-1 act: HSF-1 activators, primary screen, NIH3T3-HGL cells, MG132 stress, luminescence, single point; NIH3T3-HGL HSF-1 luciferase reporter, 8 h; 100% = twice DMSO control signal; activation, % at 9 µM; 1.7% of 300,000 active; AID 504408, 2011;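 active = mean replicate activation of at least 50% with a set share of replicates each reaching 50%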;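 also: 0% = median of the neutral control wells and 100% = twice that signal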
Active calls of the source: *; · = no result given; + = active, no number. This is a sample that favours compounds with a hit; in the whole collection about 3.1% have one here.

SMILES	HSP90 refold inh	ARNT TACC3 PPI	HSF1 inh	HIF act	HSF-1 act
CCCCC(=O)OCC(=O)c1[nH]c(C)c(C(=O)OCC)c1C	3	-3	37	1	76*
CC(C)Nc1nnc(Sc2ccc(Cl)cc2[N+](=O)[O-])s1	-4	2	-50*	0	-60
C[C@H](CO)N1C[C@H](C)[C@@H](CN(C)C(=O)Nc2cccc3ccccc23)OCCCC[C@H](C)Oc2ccc(NS(=O)(=O)c3ccc(F)cc3)cc2C1=O	·	-5	·	·	·
C[C@H](CO)N1C[C@H](C)[C@H](CN(C)C(=O)NC2CCCCC2)Oc2ccc(NS(=O)(=O)c3cn(C)cn3)cc2CC1=O	·	5	·	·	·
Cc1cc(C)n(CCNC(=O)c2ccc3c(c2)OCO3)n1	-4	4	11	2	58*
Cc1nc(-c2ccccn2)nc(N(C)c2ccccc2)c1Cl	1	28	3	0	21
COC(=O)c1sccc1N/N=C/c1cccc(OC)c1O	1	1	-10	-3	-21
CC(C)(C)[C@@H]1C=C(C(=O)N2CCCCCCC2)O[C@H](OCc2ccc(CO)cc2)C1	·	-7	·	·	·
Cc1cc(C)nc(NC(=O)COc2cc(Cl)cc(Cl)c2)n1	3	0	-71*	-2	-77
O=c1c2sccc2nc(SCc2ccc([N+](=O)[O-])cc2)n1Cc1ccccn1	2	-10	19	1	59*
COc1ccccc1C(=O)NCCC(=O)NNC(=O)Cn1ccc(C(F)(F)F)n1	·	28	-77*	-8	-82
CO[C@@H]1CN(C)C(=O)c2ccc(NS(=O)(=O)c3ccc(C)cc3)cc2OC[C@@H](C)N(Cc2ccccn2)C[C@H]1C	·	+	·	·	·
CCC(C)NC(=O)C1CCN(S(=O)(=O)c2ccc3[nH]c(=O)ccc3c2)CC1 (configuration not stated)	-8	·	-30	0	-40
CCCNC(=O)C[C@H]1CC[C@H]2[C@H](COc3ccc(NC(=O)Cc4ccccc4)cc3C(=O)N2C)O1	·	1	·	·	·
COc1ccc(S(=O)(=O)Nc2cccc3c2O[C@H](CN(C)S(=O)(=O)c2ccc(Cl)cc2)[C@H](C)CN([C@@H](C)CO)C3=O)cc1	·	-16	·	·	·
CCCC(C)NC(=O)Cc1ccc(Br)cc1 (configuration not stated)	-6	-9	0	0	-13
CCC(=O)NC(c1ccc(OC)c(OC)c1)c1cc(Cl)c2cccnc2c1O (configuration not stated)	8	8	-44	2	-52
COc1ccc(CN(C)C[C@@H]2OCCCC[C@@H](C)Oc3ccc(NC(=O)Nc4c(C)noc4C)cc3C(=O)N([C@@H](C)CO)C[C@H]2C)cc1	·	7	·	·	·
CCCNC(=O)N1C[C@@H](C)[C@H](OC)CN(C)C(=O)c2ccc(NS(C)(=O)=O)cc2OC[C@@H]1C	·	-5	·	·	·
CO[C@@H]1CN(C)C(=O)c2ccc(NC(=O)C3CCC3)cc2OC[C@H](C)N(C(=O)CN(C)C)C[C@@H]1C	·	1	·	·	·
CCOc1ccc(N=C(C)C2=C(O)c3ccccc3C2=O)cc1	-3	-4	27	1	63*
N#Cc1ccc(OCCN2CCc3ccccc3C2)cc1	·	-1	37	1	85*
O=S(=O)(c1ccc(N2CCN(c3ccc(F)cc3)CC2)cc1)N1CCCC1	2	-6	-9	0	2
CC(=O)n1cc(N(C(=O)CCl)c2ccc([N+](=O)[O-])cc2)c2ccccc21	7	0	61	1	75*
CN(Cc1cccs1)C(=O)COC(=O)CNC(N)=O	-6	-11	-4	0	1
SMILES	HSP90 refold inh	ARNT TACC3 PPI	HSF1 inh	HIF act	HSF-1 act
CO[C@H]1CN(C)C(=O)c2cc(NC(=O)Nc3ccccc3)ccc2OC[C@@H](C)N(CC2CC2)C[C@H]1C	·	-3	·	·	·
O=C(CN1CCN(c2ccc(O)cc2)CC1)Nc1cc(S(=O)(=O)N2CCCCC2)ccc1Cl	-2	5	0	-1	9
CC(c1ccc(F)cc1)n1c(Cn2ncc3ccccc3c2=O)n[nH]c1=S (configuration not stated)	0	-3	35	0	66*
COc1ccc2cc3c(N)nn(C(=O)Cc4c[nH]c5ccccc45)c3nc2c1	-4	8	-54*	14*	-65
Cc1ccc(O)c(NC(=O)CSc2ccc(Cl)cc2)c1	0	18	112	1	162*
Fc1ccc(NC(=S)Nc2ccc(Cl)cc2)cc1	-5	·	16	0	2
O=C(N/N=C/C(Br)=C/c1ccccc1)c1ccccc1F	-3	7	179	-31	250*
COc1ccc(Cl)cc1S(=O)(=O)N1CCC(C(=O)NCCc2ccccc2)CC1	-3	0	-79*	0	-84
Cc1ccc(C)c(OCc2nnc(N)s2)c1	-3	10	2	0	6
CN(CCOc1ccccc1)C(=O)C1CCC(=O)N(CCc2ccc(Cl)cc2)C1 (configuration not stated)	-2	2	23	4	59*
CCC(=O)c1ccc(N2CCN(C(=O)c3ccc(Br)cc3)CC2)c(F)c1	-2	-3	-6	86*	-11
O=c1[nH]c(/C=C/c2ccc(Br)cc2)nc2ccccc12	0	-28	41	2	65*
Cc1ccc(C(=O)Nc2ccc3nc(C)sc3c2)s1	-2	-3	33	3	56*
O=C(C1CCOCC1)N1[C@H](CO)[C@@H]2c3ccccc3NC[C@@H]21	·	-9	·	·	·
COc1ccccc1CNC(=O)C[C@H]1CC[C@H]2[C@@H](COc3ccc(NC(=O)Nc4ccc(F)c(F)c4)cc3C(=O)N2C)O1	·	28	·	·	·
COc1cc2[nH]c(=S)n(Cc3ccco3)c(=O)c2cc1OC	1	7	77	0	140*
COc1ccc(S(=O)(=O)N(C)C[C@@H]2OCCCC[C@@H](C)Oc3ccc(NC(=O)CCC(F)(F)F)cc3C(=O)N([C@@H](C)CO)C[C@@H]2C)cc1	·	5	·	·	·
Cc1ccc(Nc2nnc(SCC(=O)Nc3ccc(S(=O)(=O)N4CCOCC4)cc3)s2)cc1	-4	10	15	2	72*
COc1ccc(CCNC(=O)c2nonc2N)cc1	-3	-1	41	3	61*
C[C@@H]1CN([C@@H](C)CO)S(=O)(=O)c2ccc(C#CCN(C)C)cc2O[C@H]1CN(C)Cc1cccnc1	·	-7	·	·	·
COc1ccc(S(=O)(=O)N(C)C[C@@H]2OCCCC[C@H](C)Oc3ccc(NC(=O)CCCN(C)C)cc3C(=O)N([C@@H](C)CO)C[C@H]2C)cc1	·	0	·	·	·
COc1ccc(CSc2cccc3cccnc23)cc1[N+](=O)[O-]	0	45*	10	1	16
O=C(Nc1nnc(C2CC2)o1)c1ccc(S(=O)(=O)N2CCCc3ccccc32)cc1	·	48*	-18	0	-19
COc1ccccc1C(=O)NC1CCSc2ccccc21 (configuration not stated)	-1	-1	17	0	63*
Cc1ccc(/C=N/NC(=O)c2c[nH]c3ccccc23)s1	0	-2	25	2	40

Screening data deposited in PubChem by several laboratories.
